Data: the supplement of paper PMC6522484
± gives the standard deviation of the averaged measurements.

What was measured:
DLD1 [1] = experiment: cell viability (CellTiter-Glo) relative to plate median (fraction of plate median); higher = more viable cells; settings: 5 µM; treatment time 24 h; reporter: 7TFP
Summary of the method: (§1)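 Per-well firefly luciferase or CellTiterGlo luminescence, normalised to the plate median, is what is reported. It was measured in colorectal cancer cells with stable lentiviral TCF/Wnt firefly luciferase reporters after a 24 h treatment with library compounds at a final 5 µM. The mean of two independent replicates is given.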

HCT116 = experiment: as above; settings: 5 µM; treatment time 24 h; reporter: TCF4/Wnt
Summary of the method: as §1

SW480 [2] = experiment: as above; settings: 5 µM; treatment time 24 h; reporter: 7TFP
Summary of the method: as §1

DLD1 [3] = experiment: TCF/Wnt firefly luciferase reporter signal relative to plate median (fraction of plate median); higher = higher Wnt reporter signal; settings: 5 µM; treatment time 24 h; reporter: 7TFP
Summary of the method: as §1

SW480 [4] = experiment: as above; settings: 5 µM; treatment time 24 h; reporter: 7TFP
Summary of the method: as §1

Row | SMILES | cell viability (DLD1 [1]) | cell viability (HCT116) | cell viability (SW480 [2]) | TCF/Wnt firefly luciferase reporter signal (DLD1 [3]) | TCF/Wnt firefly luciferase reporter signal (SW480 [4])
1 | Cc1cc(=O)oc2cc(O)cc(O)c12 | 1.05 ± 0.042 | 1.11 ± 0.11 | 1 ± 0.053 | 0.888 ± 0.12 | 0.975 ± 0.12
2 | CC(C)CCC[C@@H](C)[C@H]1CC[C@H]2[C@@H]3CC[C@@H]4C[C@H](O)CC[C@]4(C)[C@H]3CC[C@]12C | 1.06 ± 0.028 | 1.01 ± 0.033 | 1.02 ± 0.076 | 0.985 ± 0.036 | 1.03 ± 0.07
3 | C[C@H]1c2cccc(O)c2C(=O)C2=C(O)[C@]3(O)C(=O)C(C(N)=O)=C(O)[C@@H](N(C)C)[C@@H]3[C@@H](O)[C@@H]21 | 0.942 ± 0.096 | 0.964 ± 0.033 | 0.975 ± 0.0028 | 0.967 ± 0.23 | 1.03 ± 0.18
4 | O=C(O)CCC(=O)c1ccc(-c2ccccc2)cc1 | 1.04 ± 0.073 | 0.947 ± 0.12 | 0.962 ± 0.018 | 1 ± 0.095 | 1.04
5 | COc1ccc([C@@H](C)C(=O)c2ccc(O)cc2O)cc1 | 1.04 ± 0.098 | 1.09 ± 0.071 | 1.025 ± 0.0071 | 1.02 ± 0.071 | 1.07 ± 0.1
6 | CNC[C@H](O)c1ccc(O)c(O)c1 | 0.9995 ± 0.00071 | 1.05 ± 0.021 | 0.916 ± 0.064 | 1.11 ± 0.064 | 1.12 ± 0.042
7 | O=C(O)CCC(=O)OC[C@@H](NC(=O)C(Cl)Cl)[C@H](O)c1ccc([N+](=O)[O-])cc1 | 1 ± 0.12 | 0.895 ± 0.04 | 0.977 ± 0.027 | 0.838 ± 0.044 | 0.97 ± 0.022
8 | CC(C)=CCc1c2c(c3occ(-c4ccc(O)cc4)c(=O)c3c1O)C=CC(C)(C)O2 | 0.955 ± 0.093 | 0.98 ± 0.028 | 0.99 ± 0.015 | 1.1 ± 0.099 | 0.914 ± 0.099
9 | CC1=CC2C(CC1=O)C(C)=CCC2C(C)C (stereo not given) | 0.983 ± 0.095 | 0.971 ± 0.084 | 1 ± 0.012 | 0.987 ± 0.1 | 0.945 ± 0.19
10 | O=C(CCBr)N1CCN(C(=O)CCBr)CC1 | 1.07 ± 0.042 | 1.035 ± 0.0071 | 1.025 ± 0.0071 | 1.03 ± 0.12 | 1.01 ± 0.019
11 | OCc1ccccc1O[C@@H]1O[C@H](CO)[C@@H](O)[C@H](O)[C@H]1O | 0.971 ± 0.098 | 0.971 ± 0.056 | 0.969 ± 0.0042 | 0.862 ± 0.099 | 0.967 ± 0.042
12 | C[C@@H]1[C@H](O)[C@@H](C)/C=C/C=C/C=C/C=C/C=C/C=C/C=C/[C@H](O[C@@H]2O[C@H](C)[C@@H](O)[C@H](N)[C@@H]2O)C[C@@H]2O[C@](O)(C[C@@H](O)C[C@@H](O)[C@H](O)CC[C@@H](O)C[C@@H](O)CC(=O)O[C@H]1C)C[C@H](O)[C@H]2C(=O)O | 1.04 ± 0.076 | 1 ± 0.096 | 1.02 ± 0.089 | 1.06 ± 0.14 | 1.01 ± 0.018
13 | OCc1cccnc1 | 0.978 ± 0.088 | 1.05 ± 0.17 | 0.934 ± 0.016 | 0.988 ± 0.12 | 0.917 ± 0.017
14 | CC(=O)c1cc2c(cc1O)OC(C)(C)C=C2 | 1.09 ± 0.099 | 1 ± 0.011 | 1.03 ± 0.014 | 0.99 ± 0.057 | 1.01 ± 0.023
15 | O=C1c2cccc(O)c2C(=O)c2c(O)cccc21 | 0.96 ± 0.013 | 0.923 ± 0.12 | 0.992 ± 0.054 | 0.958 ± 0.12 | 1 ± 0.051
16 | CN(C)CCOC(c1ccc(Cl)cc1)c1ccccn1 (stereo not given) | 1.004 ± 0.0085 | 0.977 ± 0.033 | 0.916 ± 0.088 | 0.888 ± 0.0057 | 0.891 ± 0.12
17 | CC(Oc1ccccc1)C(=O)N[C@@H]1C(=O)N2[C@@H]1SC(C)(C)[C@@H]2C(=O)O (stereo not given in full) | 0.97 ± 0.032 | 0.928 ± 0.022 | 0.9865 ± 0.00071 | 1.07 ± 0.071 | 1.065 ± 0.0071
18 | COc1cc(/C=C/C(=O)O)ccc1O | 1.004 ± 0.0092 | 1.11 ± 0.057 | 1.01 ± 0.038 | 0.972 ± 0.069 | 1.12 ± 0.078
19 | Oc1ccc([C@H]2Oc3cc(O)cc(O)c3C[C@H]2O)cc1 | 1.045 ± 0.0071 | 1.01 ± 0.14 | 0.974 ± 0.021 | 1.01 ± 0.12 | 1.01 ± 0.07
20 | COc1ccc(C2C(=O)c3ccccc3C2=O)cc1 | 0.997 ± 0.061 | 0.984 ± 0.08 | 1.01 ± 0.045 | 0.933 ± 0.095 | 0.94 ± 0.021
21 | C[C@H]1O[C@@H](O[C@H]2[C@@H](O)C[C@H](O[C@H]3[C@@H](O)C[C@H](O[C@H]4CC[C@@]5(C)[C@H](CC[C@@H]6[C@@H]5C[C@@H](O)[C@]5(C)[C@@H](C7=CC(=O)OC7)CC[C@]65O)C4)O[C@@H]3C)O[C@@H]2C)C[C@H](O)[C@@H]1O | 0.838 ± 0.068 | 0.282 ± 0.23 | 0.855 ± 0.053 | 0.151 ± 0.15 | 0.221 ± 0.094
22 | Cc1cc(=O)n(-c2ccccc2)n1C | 1.03 ± 0.081 | 0.94 ± 0.026 | 1.01 ± 0.034 | 1.11 ± 0.2 | 1.075 ± 0.0071
23 | Cc1ncc([N+](=O)[O-])n1CCO | 1.08 ± 0.064 | 1.06 ± 0.071 | 1.02 ± 0.014 | 1.06 ± 0.042 | 0.964 ± 0.11
24 | CC(=O)Oc1cc(OC(C)=O)c2c(c1)O[C@H](c1ccc(OC(C)=O)c(OC(C)=O)c1)[C@H](OC(C)=O)C2 | 1 ± 0.055 | 0.972 ± 0.15 | 1.01 ± 0.016 | 0.921 ± 0.044 | 1 ± 0.015
25 | Oc1ccc(O)cc1 | 0.839 ± 0.11 | 0.856 ± 0.022 | 0.959 ± 0.1 | 1.14 ± 0.14 | 1.04 ± 0.2
26 | CO/C=C/C(=O)c1cc2cnc3c(=N)cc(NC(C)=O)c([nH]1)c23 [Lymphostin] | 1.08 ± 0.042 | 0.71 ± 0.12 | 1.14 ± 0.092 | 0.891 ± 0.011 | 0.947 ± 0.028
27 | CC(=O)Oc1cc2c(c(C)c1OC(C)=O)CC=C1[C@@]2(C)CC[C@@]2(C)C3C[C@](C)(C(=O)O)CC[C@]3(C)CC[C@]12C (stereo not given in full) | 0.903 ± 0.12 | 0.958 ± 0.16 | 0.953 ± 0.081 | 0.869 ± 0.064 | 0.898 ± 0.12
28 | OC[C@@H](O)[C@@H](O[C@@H]1O[C@H](CO)[C@H](O)[C@H](O)[C@H]1O)[C@H](O)[C@@H](O)CO | 1.02 ± 0.038 | 0.904 ± 0.067 | 0.979 ± 0.021 | 0.781 ± 0.083 | 1.03 ± 0.1
29 | C[C@@H]1C(=O)O[C@H]2C[C@@]34[C@H]5C[C@@H](C(C)(C)C)[C@]36[C@@H](OC(=O)[C@@H]6O)O[C@@]4(C(=O)O5)[C@]21O | 1.07 ± 0.021 | 1.11 ± 0.064 | 0.99 ± 0.015 | 1.15 ± 0.021 | 1.03 ± 0.11
